Bioassay records from PubChem BioAssay.
Sampled rows, rich in hits. Any-hit rate of the full collection: about 3.6%.
mHTT-CaM PPI inh: mutant huntingtin-calmodulin interaction inhibitors – biochemical, AlphaScreen, primary screen | P42858 | AlphaScreen His-mHTT/GST-CaM binding, luminescence | inhibition, % at 15 µM | actives 3.6% (n = 190,000);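 note: 0% = both proteins with DMSO and 100% = one protein alone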
Pf apPOL inh: Pf-apPOL inhibitors, biochemical, fluorescence. Plasmodium falciparum apicoplast DNA polymerase (apPOL). Recombinant Pf-apPOL, molecular beacon fluorescence, 1.5 h. inhibition, % at 10 µM. actives 0.25% (n = 210,000). AID 1794808, 2022
Starred values were filed as active, the others as inactive; . = not tested or not shown. Cut-off read from the data, not from the text of the source: active = inhibition above about 50%; inactive = the rest.

SMILES | mHTT-CaM PPI inh | Pf apPOL inh
O=C(NC1CCCC1)c1cnn2c(C(F)(F)F)cc(-c3ccccc3)nc12 | 15 | -18
CN1CCN(c2cccc3c2S(=O)(=O)N[C@H](Cc2ccccc2)CO3)CC1 | -3 | -8
O=C1/C(=C/c2cc([N+](=O)[O-])ccc2Cl)Sc2ccccc21 | 22 | 5
O=C(CSc1nnc(-c2ccco2)c(-c2ccco2)n1)N1CCc2ccccc2C1 | 93* | 1
CC(C)C[C@@H](COCc1ccc(Cl)cc1)N1CCN(C(=O)c2ccc(C(F)(F)F)cc2)CCC1=O | 99* | -1
CN1CCN(Cc2c(O)ccc3c2OC(=Cc2c[nH]c4ccccc24)C3=O)CC1 | -1 | -10
Oc1ccc(Nc2nc(-c3cccnc3)cs2)cc1 | 58* | 1
Cc1ccccc1OCC(=O)N1CCN(C2=CC3=NCC(C)N3C=N2)CC1 (centres undefined) | 100* | 1
COc1cccc(C(C)NC(=O)c2cc3ccccn3c2)c1 (centres undefined) | 68* | -3
COc1ccc(C(=O)N2N=C(c3cccc(Br)c3)CC2(O)C(F)(F)F)cc1 (centres undefined) | 50* | 0
O=C(Nc1ccccc1C(=O)Nc1nccs1)c1ccc(Cl)cc1 | -2 | 1
Cc1ccc(C2=NN(CC(=O)NC3CCCC(C)C3C)C(=O)CC2)cc1 (centres undefined) | 4 | -12
COCCNc1nc(SCc2ccccc2Cl)nc2ccccc12 | 58* | -4
Cc1occc1C(=O)N1CCCN(C(=O)c2ccoc2C)CC1 | 8 | 2
CC(C)CNC(=O)C1CC(=O)N(CCc2c[nH]c3ccc(Cl)cc23)C1 (centres undefined) | 14 | -1
CCn1c(N2CCC(C(=O)NCc3ccc(F)cc3)CC2)cc(=O)n(C)c1=O | 42 | -5
COc1cccc(OCc2noc(-c3cccc(Cl)c3)n2)c1 | -43 | -1
OC(COCC1CC2CCC1C2)CN1CCN(C(c2ccccc2)c2ccccc2)CC1 (centres undefined) | 62* | 2
CC1(C)OC(=O)C(=Cc2ccc(-c3ccc([N+](=O)[O-])cc3)o2)C(=O)O1 | 2 | -4
COc1ccc(S(=O)(=O)N2CCC(C(=O)Nc3nnc(C4CCCO4)o3)CC2)cc1 (centres undefined) | 44 | 1
CCC(=O)NC(=O)NC(c1ccccc1)c1ccccc1 | -5 | 0
Cc1ccc(C(c2ccc(C)o2)c2cc3c(cc2[N+](=O)[O-])OCCO3)o1 | 56* | -6
Cn1c(/C=C/c2ccc([N+](=O)[O-])o2)nc2ccccc2c1=O | 3 | -4
COc1ccc(O)c(C2=NC3(CCN(C(C)C)CC3)NC(c3ccccc3O)C2)c1 (centres undefined) | 29 | -2
O=c1c(-[n+]2ccccc2)cc2[nH]c3ccccc3c2n1-c1ccccc1 | 14 | -1
SMILES | mHTT-CaM PPI inh | Pf apPOL inh
NC(=O)Cc1nc(-c2ccccn2)n[nH]1 | 99* | -7
CN1CC2c3ccccc3OC(c3ccc4c(c3)OCO4)C2([N+](=O)[O-])O1 (centres undefined) | 96* | .
CC1=C(C(=O)Nc2ccccn2)C(c2ccc(N(C)C)cc2)n2ncnc2N1 (centres undefined) | 4 | -3
O=C(NC1CCCC1)c1nn2c(C(F)(F)F)cc(-c3ccco3)nc2c1Br | 0 | 3
Cc1ccccc1C(=O)Nc1cccn2nc(C3CC3)nc12 | 17 | -24
CN1C(=O)c2cccnc2Sc2cc(NC(=O)c3cccc(Cl)c3)ccc21 | 9 | -4
COc1ccc(C2CC(=O)Nc3n[nH]c(-c4ccc(Cl)cc4)c32)c(OC)c1 (centres undefined) | 39 | -3
CCCCOc1ccc(C(=O)N(C)c2c(C)n(C)n(-c3ccccc3)c2=O)cc1 | -1 | -5
O=C1C2CCCN2C(c2cccc(F)c2)N1c1ccc(Cl)cc1 (centres undefined) | -6 | -7
CC(=O)N1CCC2(CC1)Nc1cccnc1NC2=NCc1ccccc1 | 1 | -5
O=C(Cc1cccs1)NCCOc1ccc(-c2ccccn2)nn1 | 100* | -2
Cc1c(C(c2ccco2)c2c(C)n(C)n(-c3ccccc3)c2=O)c(=O)n(-c2ccccc2)n1C | 1 | 3
CCOc1ccc(NC(=O)c2cc(Cl)ccc2Cl)c([N+](=O)[O-])c1 | 6 | -24
CC(C)c1ccc(OCC(O)CN2CCN(c3ccc(F)cc3)CC2)cc1 (centres undefined) | 39 | -4
CN1/C(=C\Sc2ccccc2[N+](=O)[O-])C(C)(C)c2ccccc21 | 76* | 1
CCc1cc(-c2[nH]ncc2-c2cnn(-c3ccccc3)c2)c(O)cc1O | 94* | -3
N#Cc1c(N)nc(SCC(=O)c2ccccc2)c(C#N)c1-c1ccc(O)cc1 | 62* | -2
O=Cc1[nH]c2ccccc2c1Nc1ccc([N+](=O)[O-])cc1 | 100* | -2
CCOc1cccc2c1OC(c1cc(OC)c(OC)c(OC)c1)N1N=C(c3ccco3)CC21 (centres undefined) | 47 | -20
CCOc1ccccc1NC(=O)c1c(NC(=O)CN2CCOCC2)sc2c1CCC2 | -4 | 0
COc1ccc2[nH]cc(CN3CCC(C(=O)NC(C)c4ccc(F)cc4)CC3)c2c1 (centres undefined) | 68* | 1
O=C(NC1CCCC1)C(c1cc2c(cc1[N+](=O)[O-])OCO2)N1CCN(C2CCCCC2)CC1 (centres undefined) | 3 | -3
Brc1ccc2[nH]c3c(c2c1)CCC3 | . | 0
O=C(COc1nsnc1N1CCOCC1)Nc1ccc(Br)cc1 | 5 | -6
COc1ccc(C(=O)NC(c2ccc(OC)c(OC)c2)c2cc(Cl)c3cccnc3c2O)cc1 (centres undefined) | 72* | 2
SMILES | mHTT-CaM PPI inh | Pf apPOL inh
OCC1COC(Cn2cncn2)(c2ccc(Cl)cc2Cl)O1 (centres undefined) | -3 | 3
CC(C)(C)n1nc2c(c1NC(=O)c1ccco1)CS(=O)C2 (centres undefined) | 2 | 6
Cc1cccc(NC(=O)Cn2c(C)nc3c(c2=O)CCN(Cc2ccccc2)C3)c1 | -3 | -7
O=C(Cc1csc(NC(=O)c2cnccn2)n1)Nc1nc2ccccc2s1 | 80* | 30
COc1ccc(C2CC(c3ccc(OC)c(OC)c3)n3nc(N)nc3N2)cc1 (centres undefined) | 3 | 2
COc1ccc(NC(=O)c2c(NC(=O)c3ccccc3Cl)sc3c2CCCC3)c(OC)c1 | 4 | -9
O=C(Nc1cc(F)ccc1F)N1CCC(N2CCN(Cc3ccc(F)cc3)C2=O)CC1 | 6 | -10
CCC(C)NC(=O)Cn1ccc2c(C)nn(C)c2c1=O (centres undefined) | -4 | 1
CC(=O)Nc1cccc(-c2nc3ccccc3[nH]2)c1C | 2 | -9
Cc1ccc(NC2=C(NCCO)C(=O)c3ccccc3C2=O)cc1 | 67* | 0
O=C(Nc1ccc(-c2ccc(NC(=O)Nc3cccnc3)cc2)cc1)Nc1cccnc1 | 10 | 3
